# Laboratory results taken from PubChem BioAssay (EPA / NIEHS).
# Inconclusive results are not listed. Activity calls are given as the source filed them. The calls were made as follows: active = hit-call score of the fitted dose curve at least 0.9, where 1 is the maximum; inconclusive = response in the unintended direction; inactive = score below 0.9.
# Molecular target: human Retinoic Acid Receptor beta (RARb), RARB (gene 5915) (UniProt P10826)
# Experiment: ATG_RARb_TRANS: Attagene TRANS-FACTORIAL HepG2 Assay for human Retinoic Acid Receptor beta (AID 2283004)
# Protocol: ATG_TRANS is a cell-based, multiplexed-readout assay that uses HepG2, a human liver cell line, with measurements taken at 24 hours after chemical dosing in a 24-well plate.ATG_RARb_TRANS is one of 30 assay component(s) measured or calculated from the ATG_TRANS assay. It is designed to make measurements of mRNA induction, a form of inducible reporter, as detected with fluorescence intensity signals by Reverse transcription polymerase chain reaction (RT-PCR) and Capillary electrophoresis technology.Data from the assay component ATG_RARb_TRANS was analyzed into 1 assay endpoint. This assay endpoint, ATG_RARb_TRANS, was analyzed in the positive analysis fitting direction relative to DMSO as the negative control and baseline of activity. Using a type of inducible reporter, measures of mRNA for gain-of-signal activity can be used to understand the reporter gene at the transcription factor-level as they relate to the gene RARB. Furthermore, this assay endpoint can be referred to as a primary readout, because this assay has produced multiple assay endpoints where this one serves a reporter gene function. To generalize the intended target to other relatable targets, this assay endpoint is annotated to the nuclear receptor intended target family, where the subfamily is non-steroidal.
# Human liver HepG2 cells are transiently transfected with multiple reporter transcription units (MRTUs) in 6-well plates using FuGene 6 reagent (Roche; 3 ml FuGene/1 mg DNA). The MRTU constructs are regulated by a cis-regulating element (promoter). […] A major difference between the CIS and TRANS system is that in CIS activities of endogenous TFs are measured, whereas the TRANS assay evaluates changes in activities of exogenous, chimeric NR-Gal4 proteins. […] At the end of 24 hour incubation, total RNA was isolated using TriZol reagent (Invitrogen). The isolated RNA is then reverse-transcribed using oligo(dT) primer and Mo-MLV reverse transcriptase (Invitrogen) with DNAse I (Ambion) treatment for 30 min. The one-tenth of the produced cDNA was amplified by PCR using Taq DNA polymerase (Invitrogen) and two reporter sequence-specific primers. The PCR products were fluorescently labeled by primer extension with 6-arboxyfluorescein (6-FAM) 5'-labeled reporter sequence-specific primer (2 min at 95 C, 20 s at 68 C and 10 min at 72 C) and these products were digested with 5U of HpaI (New England Biolabs) for 2h at 37 C. The fragments were purified using Qiaquick PCR columns (Qiagen), analyzed on an ABI 3130xL genetic analyzer (Applied Biosystems) with peak positions identified by using a set of X-rhodamine (ROX)-labeled MapMarker1000 molecular weight standards (BioVentures). The raw capillary electrophoresis data was processed using Attagraph software (Attagene).
# human Retinoic Acid Receptor beta (RARb), RARB (gene 5915), sequence (P10826 whole entry, looked up): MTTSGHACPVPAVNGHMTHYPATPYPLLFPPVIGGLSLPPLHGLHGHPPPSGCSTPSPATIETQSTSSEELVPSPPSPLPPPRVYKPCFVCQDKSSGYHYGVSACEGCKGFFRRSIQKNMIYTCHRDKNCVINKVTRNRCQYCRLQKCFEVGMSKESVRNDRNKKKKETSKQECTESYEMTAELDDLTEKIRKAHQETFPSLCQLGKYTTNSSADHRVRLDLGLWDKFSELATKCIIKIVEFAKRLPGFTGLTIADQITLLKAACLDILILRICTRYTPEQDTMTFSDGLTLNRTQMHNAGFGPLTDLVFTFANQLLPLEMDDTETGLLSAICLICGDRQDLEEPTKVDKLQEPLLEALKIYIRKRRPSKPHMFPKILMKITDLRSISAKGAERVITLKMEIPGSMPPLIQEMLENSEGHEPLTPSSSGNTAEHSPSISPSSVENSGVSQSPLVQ
Structure (SMILES),outcome,AC50
CC[C@H]1CC[C@H](NCc2cc3c(cc2OC)[C@H]2C[C@H]2C(=O)N3C)[C@H](c2ccccc2)N1,inactive,–
CCOCCO,inactive,–
O=C(O)c1cccc(Oc2ccccc2)c1,inactive,–
O=C(OC[C@H]1O[C@@H](OC(=O)c2cc(O)c(O)c(OC(=O)c3cc(O)c(O)c(O)c3)c2)[C@H](OC(=O)c2cc(O)c(O)c(OC(=O)c3cc(O)c(O)c(O)c3)c2)[C@@H](OC(=O)c2cc(O)c(O)c(OC(=O)c3cc(O)c(O)c(O)c3)c2)[C@@H]1OC(=O)c1cc(O)c(O)c(OC(=O)c2cc(O)c(O)c(O)c2)c1)c1cc(O)c(O)c(OC(=O)c2cc(O)c(O)c(O)c2)c1,inactive,–
CCN(C(=O)c1cc(C)cc(OC[C@H](C)Nc2ccncc2)c1)C(C)C,inactive,–
CC(O)CN(CCN(CC(C)O)CC(C)O)CC(C)O (stereo not given),inactive,–
CC(C)=CCCC(C)CCO (stereo not given),inactive,–
CC(C)CCCCCCOC(=O)c1ccc(C(=O)OCCCCCCC(C)C)c(C(=O)OCCCCCCC(C)C)c1,inactive,–
CCOC(=O)COc1ccc2c(c1)CC(NCC(O)c1cccc(Cl)c1)CC2 (stereo not given),inactive,–
CCNc1ccccc1,inactive,–
Cn1cnc([N+](=O)[O-])c1Sc1ncnc2nc[nH]c12,inactive,–
Cc1ccc(N)cc1O,inactive,–
CC(C)=CCC/C(C)=C/CO,inactive,–
CCOC(=O)c1ccc(C2CCC(NC[C@H](O)COc3ccc(O)c(NS(C)(=O)=O)c3)CC2)cc1 (stereo not given in full),–,52.3 µM (active)
C1=CCCC=CCCC=CCC1,inactive,–
CC(C)CCCCCCCOC(=O)CCCCC(=O)OCCCCCCCC(C)C,inactive,–
O=C1CCCCCN1,inactive,–
Nc1cccc(N)c1,inactive,–

Structure (SMILES),outcome,AC50
O=C(O)CC(O)C(=O)O (stereo not given),inactive,–
O=C(O)c1cccc(N(Cc2cccnc2)c2ccc(OC(F)F)c(OC(F)F)c2)c1,inactive,–
Cc1ccc(C)c(O)c1,inactive,–
C=CCCCCCCCCC(=O)O,inactive,–
O=C(O)CCN(C1(C(=O)NO)CCCC1)S(=O)(=O)c1ccc(Oc2ccc(F)cc2)cc1,inactive,–
CC(C)CCO,inactive,–
Nc1ccc(Nc2ccccc2)cc1,inactive,–
COCCOCCOCCOC,inactive,–
Clc1nc(Cl)c(Cl)c(Cl)c1Cl,inactive,–
C[C@](N)(Cc1ccc(O)c(O)c1)C(=O)O,inactive,–
CNS(=O)(=O)c1cc(C(=O)N2CCC(CCN3C4CCC3CC(n3c(C)nc5ccccc53)C4)(c3cccc(F)c3)CC2)c(Cl)cc1F (stereo not given),inactive,–
CC(=O)c1ccc2c(c1)[C@H](NC(=O)c1ccc(F)cc1)[C@@H](O)C(C)(C)O2,inactive,–
Cc1c(-c2cccnc2)c2ccccc2n1CCCCC(=O)O,inactive,–
CCCCCCCCO,inactive,–
Cc1ccc(S(=O)(=O)O)cc1C,inactive,–
COC(=O)c1ccccc1O,inactive,–
CN(C)c1ccc(Cc2ccc(N(C)C)cc2)cc1,inactive,–
